Measured values: the supplement of paper PMC10681739

Biological target: T1, ETS1 (UniProt P14921)
T1 sequence: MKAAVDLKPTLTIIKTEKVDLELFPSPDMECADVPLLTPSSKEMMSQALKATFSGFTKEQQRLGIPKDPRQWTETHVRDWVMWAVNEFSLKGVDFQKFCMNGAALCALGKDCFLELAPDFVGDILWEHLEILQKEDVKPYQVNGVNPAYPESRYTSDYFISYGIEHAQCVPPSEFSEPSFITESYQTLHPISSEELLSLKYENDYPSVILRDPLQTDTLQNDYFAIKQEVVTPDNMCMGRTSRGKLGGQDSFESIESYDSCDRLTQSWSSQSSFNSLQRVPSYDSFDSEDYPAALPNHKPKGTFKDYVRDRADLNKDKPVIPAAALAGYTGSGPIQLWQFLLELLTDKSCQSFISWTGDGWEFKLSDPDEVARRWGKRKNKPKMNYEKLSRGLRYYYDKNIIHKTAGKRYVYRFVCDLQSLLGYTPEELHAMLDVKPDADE
Experiment: ETS1 binding intensity (PBM fluorescence), ETS1 alone (arbitrary fluorescence units); higher = stronger binding
Settings: ETS1 concentration 1 nM; RUNX1 concentration 0 nM

Sequence | ETS1 binding intensity
AGGCGAAGGATGACTTCCTGCGGCACTACACAGTGT | 610
GAATCACCATTTCCTCACTCCCACACAACCATGTTG | 485
TCAAGAGGGTGTGGAGGAAGTGGGTTACAAGCACTT | 1450
CTTGCTCCCCACTTCCTACCACATTCAATGCCCGGA | 523
TACCGCTGCTTCCTGCCTGCGCGGTGAGCCTGTGCC | 829
TCTGGGCTGACTTCCTGGCTTCGTCCCACAACTTCA | 668
ATTAAAGACTTCCGTGCAAGACCACAGCTGCCTGAC | 555
CCGAAGAGGAAGCTCCACAGGACCTCCGCGGTCAGC | 397
GGGGGCAGGAAGCAGTGCAGCTCCTTAACCCACTTC | 842
CGAGTCAGGAAATCACAGCTCTGCGGGTGGGCTCCT | 458
ACGTCTTTATTTATCCTGTGGCTTCCCGACCCCCAC | 537
TTTTCCCACTTCCTAGGTTGTGGTGGGGATTACACA | 475
CGTTTCCTGTGGCTGCAGCTCTCCCCACCCACACAC | 829
AGGAGAGGATGTTGCTTGAAGGTGTGGTCTCCTCCA | 549
ATGACTTCGAGGAAGTCTTCAGAAACCACAGGCTGA | 405
AGTTGCTAAGGAAATGACTGCCCGCAGCGCCTGGCC | 423
ACACCGCTCAGGAAGACAAAGCCACACCTCACACCA | 443
TTGGAGACACACAAAGGATGTGGGCTGTGCGTGTGT | 1380
GCACCATCTCCCGACTTCCGCGGTGTCCCAGGTCCT | 559
AAAGGGCAGACTTCCCTGCCCACATCTCTGCTCCTG | 462

Sequence | ETS1 binding intensity
CGGCACCCTCCTTCCTCCCTGCCAACCGCCTCCACC | 556
GAGAGCTGAGCGGAAGCTCAGCTGTGGGGCTGGTTG | 1740
GAATGACAGGAAGATGATTAGTGATAGTGGGTTTGG | 740
GTCGGGAAGTAGGCGGGGTGACGTGTGGTTGACGAG | 426
GAAGAAGTCAGGAAATGCTGCCGCAGCAGCCAGCCC | 878
GGGGCCCCGGATGCACTGAGCGGCTGCGGCGCGGCT | 613
GGGCTTCCGGCTGAACCCATGGCTGCGGGCTGTGCT | 445
CGTTTGCCTATCTTCCTCCCCACAGAAGCACTCCAT | 453
GGGCCCCCGGAAAGAGCTTTGACCGCTCGAGCCTGC | 456
AAAACAACTTCCTTCCCCTCTCTCTCCACCACAGTC | 554
GTGGCTTCCTGCCATTGACAATTGCGGGATGGCTTT | 529
TCGCATAGCCGGGAAGCGCGGTGGAGGTTGTTGGGG | 428
GCGTTTCCCCCTTGGGGTTATAGCAACCACCTCCTC | 479
GCACCGTCCCAGCATCCGGACACCACAGCGGCCCTT | 602
CGCCGGTCCCATATCCTTTCTGCGGGGTGAGCAGCA | 465
GCAAGGTGGAGAGGAGGATGTGGCTTACCAGCAATT | 1280
CCCTTTTCCTTCCGGCCTGTGCGGCTTATAAGATCT | 736
GCTCGCGTCATCCTGCAGCGCCGACACCACAGACAC | 501
GTATTTATTTCCTCTTCGAAGAAATGCGGGGGTGCC | 473
CTGCGCTTCCGCTTCACCCGGAGTACAGCGGTCCTG | 842

Biological target: T1, ETS1
Experiment: ETS1 binding intensity (PBM fluorescence) in presence of RUNX1, normalised to ETS1-only experiment (arbitrary fluorescence units); higher = stronger binding
Settings: ETS1 concentration 1 nM; RUNX1 concentration 25 nM

Sequence | ETS1 binding intensity
AGGCGAAGGATGACTTCCTGCGGCACTACACAGTGT | 656
GAATCACCATTTCCTCACTCCCACACAACCATGTTG | 417
TCAAGAGGGTGTGGAGGAAGTGGGTTACAAGCACTT | 1940
CTTGCTCCCCACTTCCTACCACATTCAATGCCCGGA | 558
TACCGCTGCTTCCTGCCTGCGCGGTGAGCCTGTGCC | 802
TCTGGGCTGACTTCCTGGCTTCGTCCCACAACTTCA | 617
ATTAAAGACTTCCGTGCAAGACCACAGCTGCCTGAC | 513
CCGAAGAGGAAGCTCCACAGGACCTCCGCGGTCAGC | 1000
GGGGGCAGGAAGCAGTGCAGCTCCTTAACCCACTTC | 892
CGAGTCAGGAAATCACAGCTCTGCGGGTGGGCTCCT | 623
ACGTCTTTATTTATCCTGTGGCTTCCCGACCCCCAC | 576
TTTTCCCACTTCCTAGGTTGTGGTGGGGATTACACA | 571
CGTTTCCTGTGGCTGCAGCTCTCCCCACCCACACAC | 781
AGGAGAGGATGTTGCTTGAAGGTGTGGTCTCCTCCA | 462
ATGACTTCGAGGAAGTCTTCAGAAACCACAGGCTGA | 1430
AGTTGCTAAGGAAATGACTGCCCGCAGCGCCTGGCC | 929
ACACCGCTCAGGAAGACAAAGCCACACCTCACACCA | 358
TTGGAGACACACAAAGGATGTGGGCTGTGCGTGTGT | 1780
GCACCATCTCCCGACTTCCGCGGTGTCCCAGGTCCT | 434
AAAGGGCAGACTTCCCTGCCCACATCTCTGCTCCTG | 359

Sequence | ETS1 binding intensity
CGGCACCCTCCTTCCTCCCTGCCAACCGCCTCCACC | 696
GAGAGCTGAGCGGAAGCTCAGCTGTGGGGCTGGTTG | 1990
GAATGACAGGAAGATGATTAGTGATAGTGGGTTTGG | 880
GTCGGGAAGTAGGCGGGGTGACGTGTGGTTGACGAG | 546
GAAGAAGTCAGGAAATGCTGCCGCAGCAGCCAGCCC | 1070
GGGGCCCCGGATGCACTGAGCGGCTGCGGCGCGGCT | 642
GGGCTTCCGGCTGAACCCATGGCTGCGGGCTGTGCT | 329
CGTTTGCCTATCTTCCTCCCCACAGAAGCACTCCAT | 399
GGGCCCCCGGAAAGAGCTTTGACCGCTCGAGCCTGC | 489
AAAACAACTTCCTTCCCCTCTCTCTCCACCACAGTC | 560
GTGGCTTCCTGCCATTGACAATTGCGGGATGGCTTT | 542
TCGCATAGCCGGGAAGCGCGGTGGAGGTTGTTGGGG | 473
GCGTTTCCCCCTTGGGGTTATAGCAACCACCTCCTC | 358
GCACCGTCCCAGCATCCGGACACCACAGCGGCCCTT | 530
CGCCGGTCCCATATCCTTTCTGCGGGGTGAGCAGCA | 431
GCAAGGTGGAGAGGAGGATGTGGCTTACCAGCAATT | 1990
CCCTTTTCCTTCCGGCCTGTGCGGCTTATAAGATCT | 1090
GCTCGCGTCATCCTGCAGCGCCGACACCACAGACAC | 505
GTATTTATTTCCTCTTCGAAGAAATGCGGGGGTGCC | 438
CTGCGCTTCCGCTTCACCCGGAGTACAGCGGTCCTG | 713
